Measurements from PubChem BioAssay AID1026 (Columbia University Molecular Screening Center, 2008).
The source made the active and inactive calls. No rule for the calls is given here.

biological target: Bifunctional epoxide hydrolase 2 (Homo sapiens) (UniProt P34913); test: sEH inhibitor concentration-response potency, dose response, biochemical, human sEH, fluorescence, Infinite200 (AID 1026); settings: recombinant human sEH, fluorogenic substrate, at 0.2 µM, stronger effect = higher value
Sequence (P34913 whole entry, looked up): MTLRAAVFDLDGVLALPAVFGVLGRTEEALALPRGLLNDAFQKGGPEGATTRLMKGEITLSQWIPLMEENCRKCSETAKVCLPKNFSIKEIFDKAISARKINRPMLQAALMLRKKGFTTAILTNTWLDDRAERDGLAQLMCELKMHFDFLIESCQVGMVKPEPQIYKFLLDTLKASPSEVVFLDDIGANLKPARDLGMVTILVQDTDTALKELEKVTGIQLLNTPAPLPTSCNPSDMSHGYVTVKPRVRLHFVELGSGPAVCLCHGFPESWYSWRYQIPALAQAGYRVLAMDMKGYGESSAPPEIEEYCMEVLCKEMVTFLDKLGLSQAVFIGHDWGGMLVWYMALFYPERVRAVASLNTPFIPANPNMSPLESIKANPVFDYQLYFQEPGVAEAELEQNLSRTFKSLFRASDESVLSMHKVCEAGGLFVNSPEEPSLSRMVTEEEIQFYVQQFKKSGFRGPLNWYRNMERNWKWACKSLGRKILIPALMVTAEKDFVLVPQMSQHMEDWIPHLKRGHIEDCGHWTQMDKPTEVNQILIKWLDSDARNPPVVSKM

inhibition, inactive:
CCc1c(C)nc2ncnn2c1N1CCC(C(=O)NCc2ccc3c(c2)OCO3)CC1 41%, O=C(Nc1cccc(F)c1)NC1CC2CCCC(C1)N2C1CC1 (stereo not given) 58.4%, CCN(CCNC(=O)C1CCN(Cc2nc(-c3cccc(Cl)c3)oc2C)CC1)c1ccccc1 45.4%, CC1CCCC(NC(=O)Nc2cccs2)C1C (stereo not given) 49.2%, O=C(NCCc1ccccc1)NC1CCCCC1 44.6%, CCn1c(C(=O)N2CCCC(C(=O)NCCCc3ccccc3)C2)cc2sccc21 (stereo not given) 65.6%, COc1ccc(/C=N/NC(=O)c2ccc(COc3ccccc3Cl)o2)cc1 55.4%, O=C(Nc1ccc(F)c(F)c1)NC1CCCCC1 55.5%, Cc1ccccc1OCCCC(=O)Nc1ccc(Br)cc1 69.8%, O=C(Nc1cccc2ccccc12)c1ccc(OC(=S)N2CCOCC2)cc1 68.8%, O=C(NC1CCCCC1)N1CCCC(c2nc(-c3cccs3)no2)C1 (stereo not given) 65.8%, CCOC(=O)c1sc(NC(=O)c2ccc(C)s2)cc1C 59.1%, CCCCCC(=O)Nc1ccc2oc(-c3cncc(Br)c3)nc2c1 51.2%, O=C(NCc1cccs1)C1CCC(CNS(=O)(=O)c2ccc(Br)s2)CC1 (stereo not given) 62.3%, Cc1ccccc1C(=O)N1CCC(C(=O)Nc2ccc(S(=O)(=O)N(C)C(C)C)cc2)CC1 50.3%, COc1ccccc1NS(=O)(=O)c1cccc(C(=O)N/N=C(\C)c2ccc(-n3ccnc3)cc2)c1 46.4%, CSc1cccc(NC(=O)Nc2ccc(Cl)cc2)c1 59.3%, O=C(NCCSCc1ccco1)Nc1cccc(Cl)c1 46.2%, Cc1ccc(CCNC(=O)C2CCCN(S(=O)(=O)c3cccc4nsnc34)C2)cc1 (stereo not given) -5.2%, CCCCNC(=O)CSc1nc2ccc(NC(=O)CSc3nnc(COc4ccccc4C)n3C)cc2s1 58.5%, O=C(Nc1ccc2c(c1)OCCO2)NC12CC3CC(CC(C3)C1)C2 72.8%, COc1ccc(CNC(=O)C2CCC(CNS(=O)(=O)c3cccc4nsnc34)CC2)cc1 (stereo not given) 74.4%, COc1ccc(NC(=O)N2CCC(c3nc(-c4cccs4)no3)CC2)cc1 62.9%, CC(c1ccccc1)N1CCn2c(nc3cc(NC(=O)NC4CCCCC4)ccc32)C1 (stereo not given) 70.1%, Cc1cc(N2CCCC(C(=O)Nc3ccc4c(c3)CCC4)C2)n2ncnc2n1 (stereo not given) 50.2%, CC(C)CN1C(=O)c2ccc(C(=O)NCc3ccc4c(c3)OCO4)cc2C1=O 56%, O=C(Nc1ccc2c(c1)OCCO2)NC1CCCCC1 52.7%, Cc1ccc2c(c1)nnn2C1CCN(C(=O)NC23CC4CC(CC(C4)C2)C3)CC1 60.5%, O=C(NC12CC3CC(CC(C3)C1)C2)N1CCC(O)(c2ccc3c(c2)OCO3)CC1 46%, O=C(N/N=C/c1cccc(O)c1)c1csc2ccccc12 54.3%, CC(C)c1ccc(NC(=O)NC2CCN(CC(=O)Nc3cccc4ccccc34)CC2)cc1 62.2%, CC1CCCN(S(=O)(=O)c2ccc(NC(=O)c3cccc(-n4cnnn4)c3)cc2)C1 (stereo not given) 59%, Cc1cc2nc(-c3ccc(SCC(=O)N4CCN(C(=O)c5ccco5)CC4)nc3)[nH]c2cc1C 48%, CCC(=O)N1CCc2cc(S(=O)(=O)CCC(=O)NCCC3=CCCCC3)ccc21 40%, O=C(NC1CCCCCCC1)C1CCN(c2nc3ccccc3o2)CC1 73.5%, O=C(NCCC1=CCCCC1)c1ccc(Cl)c(S(=O)(=O)N2CCOCC2)c1 68.1%, Cc1oc(-c2ccccc2F)nc1CN1CCC(C(=O)NCCC2=CCCCC2)CC1 56.5%, CCc1ccc(NC(=O)Nc2ccc3c(c2)N(C)C(=O)CS3)cc1 61.2%, CCCCOc1cccc(/C=N/NC(=O)c2csc(C)c2C)c1 60.7%, O=C(Nc1ccc(N2CCOCC2)cc1)Nc1ccc(Cl)c(Cl)c1 40%
